High-throughput results as filed in PubChem.
Sampled rows, rich in hits. Any-hit rate of the full collection: about 1.9%.
PABP1 MLLE inh – inhibitors of PABP1 MLLE–PAM2 peptide binding, primary screen, biochemical, fluorescence polarization, FITC-PAM2, GST-MLLE; Polyadenylate-binding protein 1 (Homo sapiens), P11940; inhibition, % at 20 µM; 0.36% of 360,000 active; in the data active means inhibition above about 35%, passing the limit was not always enough;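 further: plate controls were DMSO wells with GST-MLLE for no effect and wells lacking GST-MLLE protein for full effect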
PABP FP inh – PABP poly(A) RNA binding inhibitors, primary screen, biochemical, fluorescence polarization, uHTS | Polyadenylate-binding protein 1 (Homo sapiens), P11940 | inhibition, % at 35 µM | 1% of 290,000 active | AID 2014, 2009;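 further: calls also rest on retests at 20 µM and on dose response follow-up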
eIF4H inh – human eIF4H binding inhibitors, primary screen, translation initiation inhibitor project, biochemical, uHTS, fluorescence polarization; inhibition, % at 35 µM; eIF4H fluorescence polarization binding assay; 0.94% of 290,000 active;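 further: calls also rest on retests at 20 µM and on dose response follow-up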
GRK2 inh – compounds blocking aptamer binding on GRK2 – biochemical, human GRK2, bead flow cytometry, HTS, primary screen. inhibition of aptamer binding, % at 10 µM. 0.59% of 330,000 active. Beta-adrenergic receptor kinase 1 (Homo sapiens), P25098. FAM-aptamer displacement from GRK2;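 active means inhibition of aptamer binding above 40%, roughly 3 SD of noise, on plates passing a quality check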;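 further: median bead fluorescence of bound FAM aptamer so fluorescent compounds give negative values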
Target sequence (P25098 whole entry, looked up): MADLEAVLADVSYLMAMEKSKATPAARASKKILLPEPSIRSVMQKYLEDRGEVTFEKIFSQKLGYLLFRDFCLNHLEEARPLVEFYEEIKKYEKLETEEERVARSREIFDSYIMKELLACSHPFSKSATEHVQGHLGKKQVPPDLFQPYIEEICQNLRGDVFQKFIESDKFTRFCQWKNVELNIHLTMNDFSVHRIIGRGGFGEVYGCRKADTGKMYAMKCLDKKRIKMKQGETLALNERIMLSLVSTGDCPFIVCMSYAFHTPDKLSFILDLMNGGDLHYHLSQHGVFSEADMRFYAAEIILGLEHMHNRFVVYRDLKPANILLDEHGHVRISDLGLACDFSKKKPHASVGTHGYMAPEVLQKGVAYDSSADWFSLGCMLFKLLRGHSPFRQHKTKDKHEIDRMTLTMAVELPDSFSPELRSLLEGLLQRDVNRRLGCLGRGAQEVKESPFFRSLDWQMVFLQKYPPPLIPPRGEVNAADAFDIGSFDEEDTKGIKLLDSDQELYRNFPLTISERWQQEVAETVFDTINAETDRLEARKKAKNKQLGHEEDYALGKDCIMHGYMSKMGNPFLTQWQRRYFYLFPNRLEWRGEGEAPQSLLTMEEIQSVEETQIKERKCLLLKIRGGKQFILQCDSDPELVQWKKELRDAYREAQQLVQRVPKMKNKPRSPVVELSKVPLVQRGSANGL
PERK inhibitor – block of dimerizer-induced PERK translation repression, primary screen, PERK inhibitor project, CHO PERK-DD cells, SEAP luminescence, HTS; Eukaryotic translation initiation factor 2-alpha kinase 3 (Homo sapiens), Q9NZJ5; CHO PERK-DD fusion, SEAP luminescence translation reporter; inhibition, % at 5.6 µM; 0.17% of 220,000 active;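 active means inhibition above the mean inhibition of all tested compounds plus 3 SD, set separately per screening campaign, cut at about 2.9% in these data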;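 further: PERK kinase domain activated by AP20187 dimerizer at 100 nM; 0% = DMSO with dimerizer and 100% = rapamycin at 8.4 µM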
An asterisk follows results filed as active; ? = inconclusive; . = no result shown; + = active, no number. Unless noted, how the calls were made is not given here.

SMILES | PABP1 MLLE inh | PABP FP inh | eIF4H inh | GRK2 inh | PERK inhibitor
CCC1C(=O)C(C)(C)C(=O)OC1c1ccc([N+](=O)[O-])cc1 (stereo not drawn) | 7 | 85* | 110* | 1 | .
Cc1ccc(C(O)c2ncc(-c3ccc(Cl)cc3)[nH]2)cc1 (stereo not drawn) | 1 | . | . | . | .
O=C(O)CCCCCNC(=O)Cn1nnc2ccccc2c1=O | 2 | -14 | 2 | 1 | 0
CCC(/C=C1\Sc2ccc(OC)cc2N1CCO)=C\c1sc2ccc(OC)cc2[n+]1CCO | -9 | -23 | 6 | 100* | 0
CC1=CC(=O)C=CC1=Nc1ccc(N(C)C)cc1 | 51* | . | . | . | .
COc1cc(/C=C2\SC(=O)N(CC(=O)Nc3ccc(C)cc3)C2=O)cc(Cl)c1OCC(=O)O | -5 | 21 | 89* | 9 | .
Cn1ccc2c(/C=C/c3ccc(F)cc3)cc3c(c21)C1CCC3C1 (stereo not drawn) | -5 | . | . | . | .
Cc1ccccc1NC(=O)CCCC(=O)c1ccccc1 | 8 | -6 | -15 | 0 | .
Cc1cc(C)cc(Nc2ccc(C(=O)O)cc2N)c1 | 13 | + | 54* | 1 | 1
COc1cc(NC(=O)CCC(=O)N2CCN(S(=O)(=O)c3ccc(C)cc3)CC2)cc(OC)c1 | -4 | . | . | . | .
COc1ccc(C(=O)/C=C/c2ccc(N3CCCCC3)c([N+](=O)[O-])c2)cc1 | 2 | 81* | + | 0 | 1
O=C(O)c1oc2ccc(Br)cc2c1-n1cccc1 | 4 | 20* | 81* | 2 | 3
CCC(CC)Nc1ccc(C(CC(N)=O)NC(=O)Cc2cccc3ccccc23)cc1[N+](=O)[O-] (stereo not drawn) | -44 | 38* | 78 | 2 | .
CC1=NN(c2ccc(C)cc2)C(=O)/C1=C/c1ccc(-c2cc([N+](=O)[O-])ccc2O)o1 | -10 | 69* | 105* | . | .
Cc1oc(C(=O)O)cc1COc1cccc2cccnc12 | 2 | 16 | 92* | 1 | 1
O=C(CN1CCOCC1)N/N=C/c1ccc(-c2ccc(C(=O)O)cc2)o1 | -132 | 68* | 25 | 0 | 1
COc1cc2c(cc1NC(=O)Nc1ccc(F)cc1)oc1ccccc12 | 1 | 11* | 92* | 1 | 1
Cc1nc2c(OCc3ccc(C(F)(F)F)cc3)cccn2c1N(C)Cc1cccs1 | -8 | . | . | . | .
Cc1c(NC(=O)CC(C)C)c(=O)n(-c2ccccc2)n1C | 1 | 79* | -1 | 0 | 0
CN1C(=O)/C(=C/c2ccc(-c3ccccc3[N+](=O)[O-])o2)SC1=Nc1ccc(Cl)c(C(=O)O)c1 | -50 | 4 | 78* | 0 | 0
CS(=O)(=O)N(CC(=O)N1CCCC1)C1CCCCC1 | -2 | . | . | . | .
CCOc1cc(C(N)=O)cc(Br)c1OC | 14 | 68 | 8.5* | 0 | 4.9*
COc1cccc(-c2nnc(-c3ccccc3NC(=O)c3ccc(C(C)(C)C)cc3)o2)c1 | -3 | -5 | -11 | 0 | 1
COc1ccc(C2=CC(c3ccc(F)cc3)n3nnnc3N2)cc1 (stereo not drawn) | 46* | -9 | 0 | 0 | 0
CCc1cccc(C)c1NC(=O)Nc1ccc2c(c1)OCO2 | -8 | -6 | -5 | 3 | 3.5*
SMILES | PABP1 MLLE inh | PABP FP inh | eIF4H inh | GRK2 inh | PERK inhibitor
Cc1cc(C)c2nc3sc(=Cc4ccc(-c5ccccc5C(=O)O)o4)c(=O)n3c2c1 | -106 | . | . | . | .
CCCOc1ccc(N2C(=O)CC(NNC(=O)c3ccc(COc4ccccc4)o3)C2=O)cc1 (stereo not drawn) | 12 | 62* | -9 | 0 | 0
Cc1ccc(S(=O)(=O)n2cc(CO)c3ccccc32)cc1 | 1 | . | . | . | .
CCN(CC)CCN1C(=O)C(=O)/C(=C(/O)c2ccc(Cl)cc2)C1c1ccncc1 (stereo not drawn) | 2 | 4 | 7 | . | 1
COc1ccc(C2c3[nH]c4ccccc4c3CCN2C(=O)c2ccccc2C(C)=O)c(F)c1 (stereo not drawn) | 9 | 2 | 16 | 0 | .
Cc1cccc(NC2SC(=O)NC2=O)c1 (stereo not drawn) | 52* | -12 | 6 | 0 | -1
Nc1c(C(=O)NCC2CCCO2)sc2nc3c(c(-c4ccco4)c12)CC/C3=C\c1ccco1 (stereo not drawn) | -34 | 2 | 110* | . | 0
Cn1c(=O)[nH]c(=O)c2cc(C(=O)c3cc(F)ccc3O)cnc21 | -19 | 20 | 0 | 2 | -1
N#Cc1c(-c2ccco2)cc(-c2cccnc2)nc1N | -13 | 110* | 96* | 1 | 1
O=C(C[n+]1cc(Br)cc2ccccc21)c1ccc(Cl)cc1 | -28 | ? | ? | 24 | .
COc1ccc(NS(=O)(=O)c2cc(NC(=O)CCc3ccccc3)ccc2N2CCOCC2)cc1 | 0 | . | . | . | .
CCOc1cccc(N2C(=O)CC(NNC(=O)c3ccc(Br)o3)C2=O)c1 (stereo not drawn) | 11 | 0 | -1 | 6 | 0
O=C1c2sccc2-c2cccc3cccc1c23 | 67* | . | . | . | .
Cc1ccc(NC(=O)CCc2nnc3ccc(N4CCC5(CC4)OCCO5)nn23)cc1F | -2 | -1 | -2 | 2 | .
Cc1cc(NC(=O)Cn2nc(-c3ccccc3F)ccc2=O)ccc1-n1cnnn1 | 8 | 3 | -1 | 0 | 0
O=[N+]([O-])c1ccc(C(=S)N2CCCC2)cc1 | 38 | 2 | -1 | 1 | 1
O=C(NCc1cnn(-c2ccccc2)c1)C1CCC(=O)N(C2CC2)C1 (stereo not drawn) | 1 | -1 | -11 | 3 | .
N#Cc1c(NCCN)nc(NCc2ccccc2)c2c1CCN(Cc1ccccc1)C2 | -11 | 72* | 62* | . | -2
CCOc1ccc(C(=O)NCC(=O)NC(C)CCc2ccccc2)cc1OCC (stereo not drawn) | 5 | -6 | 1 | 0 | .
OCc1ccccc1SSc1ccccc1CO | 41* | . | . | 0 | .
CCOC(=O)NC(=O)/C(C#N)=C/c1ccc(N(C)C)cc1 | -139 | 44* | 77 | 0 | 1
CC(NC(=O)Cc1ccccc1)C1COc2ccccc2O1 (stereo not drawn) | -12 | -7 | -2 | 0 | 3.1*
COC(=O)c1cc(NC(=S)Nc2cc(Cl)cc(Cl)c2)cc(C(=O)OC)c1 | 36* | 1 | -1 | 8 | 0
O=C(O)c1cc(N/N=C/c2ccc(-c3ccccc3)cc2)ccc1Cl | -2 | 25 | 6 | 43* | .
